Source: PubChem BioAssay (Tox21)
Where “and” joins values, the source holds several entries; their conditions need not be identical. Equal values may be shown once. Results filed as inconclusive are left out. Where a call stands in place of a potency, no number is given. A number with no mark means an inactive call. Calls of active or inactive are those of the source. Calls follow the shape of the dose curve; as a rule, active = well fitted cell-killing curve with a large enough effect in the repeat runs; inconclusive = weak or mixed curves, or effect the other way; inactive = flat fitted curve, though single readings scatter.

test: qHTS RealTime-Glo MT Cell Viability Assay in HEK293 cells - 32 hour (AID 1224868); conditions: RealTime-Glo luminescence; series mostly up to 76.8 µM; activity change, negative = cytotoxic: at the top concentration; also: nearly all actives have a fitted effect of over 50% in size; as to activity change, negative = cytotoxic: top concentration of the series differs between compounds
Description: National Center for Advancing Translational Sciences [NCATS]
NIH Chemical Genomics Center [NCGC]
U.S. Environmental Protection Agency [EPA]
National Institutes of Environmental Health Sciences [NIEHS]
National Toxicology Program [NTP]
U.S. Food and Drug Administration [FDA]
Measure of cell viability is critical in the cell-base assay. Analysis of cell viability is necessary for the characterization of cell responses to cytotoxic drugs and environmental stress. A RealTime-Glo MT Cell Viability Assay to monitor cell viability in real time of continues cell culture during 40 hours of compound treatment was used to screen Tox21 10K library compounds in Hek293 cells. The RealTime-Glo MT Cell Viability Assay is a nonlytic, homogeneous, bioluminescent method to measure cell viability in real time using a simple, plate-based method. The assay involves adding NanoLuc luciferase and a cell-permeant prosubstrate to cells in culture. Viable cells reduce the proprietary prosubstrate to generate a substrate for NanoLuc luciferase. This substrate diffuses from cells into the surrounding culture medium, where it is rapidly used by the NanoLuc Enzyme to produce a luminescent signal. The signal correlates with the number of viable cells, making the assay well suited for cytotoxicity studies.
Tox21 Assay Protocol Summary:
The mixture of Hek293 cell suspension and reagents were dispensed at 600cells/6 ul/well in 1536-well tissue culture treated black solid bottom plates using a Multidrop dispenser. After the assay plates were incubated at a 37 C/5% CO2 incubator for 5 hours, 23 nL of compounds dissolved in DMSO, positive and negative controls was transferred to the assay plate by a pintool work station. The plates were incubated at 37 C for 40 hours. The luminescence intensity were measured at 0h, 8h, 16h, 24h, 32h and 40h time points using ViewLux plate reader during compound treatment.
Potency is read from the fitted curve at half-maximal effect.

Question: Which Potency does the source give for O=C(O)c1cc(C(=O)O)cc(S(=O)(=O)O)c1 here?
Answer: inactive

Question: With c1ccc(OCCOc2ccccc2)cc1 as the molecule, how does the Potency read?
Answer: inactive

Question: For C=C(C)C(=O)Nc1ccc(Cl)c(Cl)c1, which Potency is on record?
Answer: 19.7 µM (active) and 21.8 µM (active)

Question: Which Potency does the source give for O=C(O)c1ccc(C(=O)O)cc1 here?
Answer: inactive

Question: For CC(=O)OCC(=O)[C@@]12N=C(C)O[C@@H]1C[C@H]1[C@@H]3CCC4=CC(=O)C=C[C@]4(C)[C@H]3[C@@H](O)C[C@@]12C, which Potency is on record?
Answer: inactive

Question: For C[C@H]1C[C@H]2[C@@H]3CCC4=CC(=O)C=C[C@]4(C)[C@@]3(F)[C@@H](O)C[C@]2(C)[C@@]1(O)C(=O)CO, which Potency is on record?
Answer: inactive

Question: For CCCCCC1=CCCC1=O, which Potency is on record?
Answer: inactive

Question: For CC(=O)c1ccccc1, which Potency is on record?
Answer: inactive

Question: For CCC(O)OC(O)CC (stereo not given), which Potency is on record?
Answer: inactive

Question: Which “activity change, negative = cytotoxic” value does the source give for CSCCC=O here?
Answer: 3.61%

Question: With O=c1[nH]c(=O)n([C@H]2CCCO2)cc1F as the molecule, how does the Potency read?
Answer: inactive

Question: With c1ccc2c(c1)ccc1ccccc12 as the molecule, how does the “activity change, negative = cytotoxic” value read?
Answer: -14.9%

Question: With C#C[C@]1(O)CC[C@H]2[C@@H]3CCC4=CC(=O)CC[C@@H]4[C@H]3CC[C@@]21C as the molecule, how does the “activity change, negative = cytotoxic” value read?
Answer: -11.7% [at 35.3 µM]

Question: Which Potency does the source give for CC(C)CC(=O)CC(C)C here?
Answer: inactive

Question: With CCCCCCCCCC as the molecule, how does the “activity change, negative = cytotoxic” value read?
Answer: 1.67%

Question: With COc1ccc(NC(C)=O)cc1N as the molecule, how does the Potency read?
Answer: inactive

Question: With CN(C)CCOCCN(C)C as the molecule, how does the Potency read?
Answer: inactive

Question: Which Potency does the source give for CCN(CC)c1ccc(C(=O)c2ccccc2C(=O)O)c(O)c1 here?
Answer: inactive

Question: For O=C(O)c1cc(=O)c2c(OCC(O)COc3cccc4oc(C(=O)O)cc(=O)c34)cccc2o1, which Potency is on record?
Answer: inactive

Question: With O=[N+]([O-])c1ccc(/C=C/c2ccc([N+](=O)[O-])cc2S(=O)(=O)O)c(S(=O)(=O)O)c1 as the molecule, how does the Potency read?
Answer: inactive

Question: For O=C(Oc1ccccc1)c1ccccc1, which Potency is on record?
Answer: inactive

Question: Which Potency does the source give for Cc1cccnc1 here?
Answer: inactive

Question: With Nc1ccccc1[N+](=O)[O-] as the molecule, how does the Potency read?
Answer: inactive

Question: Which Potency does the source give for CC(=O)CC(=O)Nc1ccccc1 here?
Answer: inactive

Question: With O=S(=O)(O)c1ccc2ccccc2c1 as the molecule, how does the Potency read?
Answer: inactive

Question: For C[Si](O[Si](C)(C)C)O[Si](C)(C)C, which Potency is on record?
Answer: inactive

Question: Which Potency does the source give for CCCCCCCCC/C=C/CC1CC(=O)OC1=O (stereo not given) here?
Answer: inactive

Question: Which Potency does the source give for CCc1cccc(C)c1N here?
Answer: inactive

Question: For O=c1[nH]c(=O)n([C@H]2C[C@H](O)[C@@H](CO)O2)cc1Br, which “activity change, negative = cytotoxic” value is on record?
Answer: 4.42% [at 35.3 µM]

Question: Which Potency does the source give for ON=C1CCCCC1 here?
Answer: inactive

Question: Which “activity change, negative = cytotoxic” value does the source give for COc1cc(Cc2cnc(N)nc2N)cc(OC)c1OC here?
Answer: -15.9% [at 35.3 µM]

Question: For COc1ccc2cc([C@H](C)C(=O)O)ccc2c1, which Potency is on record?
Answer: inactive

Question: For CCCCCCCCCCCCCCO, which Potency is on record?
Answer: inactive

Question: With OCCOCCN1CCN(C2=Nc3ccccc3Sc3ccccc32)CC1 as the molecule, how does the “activity change, negative = cytotoxic” value read?
Answer: -16.6% [at 35.3 µM]

Question: Which Potency does the source give for CN(C)CCC(c1ccc(Cl)cc1)c1ccccn1 (stereo not given) here?
Answer: inactive

Question: Which Potency does the source give for OCCOCCOCCO here?
Answer: inactive

Question: Which Potency does the source give for CCCCCC(N)=O here?
Answer: inactive

Question: With CC1=CC(=O)NS(=O)(=O)O1 as the molecule, how does the Potency read?
Answer: inactive

Question: For c1ccc2scnc2c1, which Potency is on record?
Answer: inactive

Question: With CCCCCCCCCCCCOCCO as the molecule, how does the Potency read?
Answer: inactive
